Our source for the Inhibition values is ChEMBL document CHEMBL4513146, “CO-ADD screening of Karazin Kharkiv National University (Ukraine) compounds”.

One assay has as its system Staphylococcus aureus. As to conditions: Concentration 32 ug.mL-1;; ASSAY_TEST Inhibition of Bacterial Growth; detection method Absorption (OD600); MEDIA CAMHB; plate type 384well; NBS; CORNING #3640; time 18 hr.
The subject of the next assay is Escherichia coli. As to conditions: Concentration 32 ug.mL-1;; ASSAY_TEST Inhibition of Bacterial Growth; detection method Absorption (OD600); MEDIA CAMHB; plate type 384well; NBS; CORNING #3640; time 18 hr.

Measured potencies and affinities stand elsewhere.

One may read the Inhibition as the relative decrease from the control value, in per cent. As to `COc1cc(OC)c(NC(=O)Cn2nc3c(Oc4cccc(C)c4C)nccn3c2=O)cc1Cl`, the Inhibition is 1.15% with Staphylococcus aureus and -3.57% with Escherichia coli.
For the compound `CC(C)(C)Sc1ccc2nn(CC(=O)NCc3ccc(Cl)cc3)c(=O)n2n1`, the Inhibition with Staphylococcus aureus is reported as 1.41%; with Escherichia coli, -5.27%.
As for `COc1cccc(CNC(=O)CSc2nnc3ccc(C(=O)Nc4cccc(F)c4)cn23)c1`, the Inhibition in the assay with Staphylococcus aureus was 9.49%; with Escherichia coli, -5.27%.
For `Cc1cc(C)cc(N(Cc2ccccc2F)S(=O)(=O)c2cccn3c(C)nnc23)c1`, the Inhibition is 15.31% in the assay with Staphylococcus aureus and -0.2% in the assay with Escherichia coli.
As for `CCCCN(C)c1ccc2nnc(CCc3nc(-c4cccc(Br)c4)no3)n2n1`, the Inhibition in the assay with Staphylococcus aureus is 7.62%; in the assay on Escherichia coli, -1.77%.
For `Cc1ccc(-c2cc3c4nn(CC(=O)NCc5ccccc5)c(=O)n4ccn3n2)cc1C`, the figures for the Inhibition with Staphylococcus aureus and in the assay with Escherichia coli were -8% and -9.14%, respectively.
`Cc1ccc(-c2ccc3nnc(CCC(=O)NCc4ccc(C(C)C)cc4)n3n2)cc1C`: the Inhibition in the assay on Staphylococcus aureus is 2.18%; in the assay on Escherichia coli, -3.19%.
For `CCOc1cccc(CNC(=O)CCc2nnc3ccc(-c4ccc(C)cc4)nn23)c1`, the Inhibition in the assay on Staphylococcus aureus was -1.51%; with Escherichia coli it was -5.83%.
In the case of `Cc1ccc(CN(c2cccc(F)c2)S(=O)(=O)c2ccc3nnc(C)n3c2)cc1`, the Inhibition is on record as -4.51% with Staphylococcus aureus and -15.84% in the assay on Escherichia coli.
In the case of `O=C(Cn1nc2ccc(SCc3ccc(Cl)cc3)nn2c1=O)Nc1cccc(F)c1`, the Inhibition was -14.75% with Staphylococcus aureus and -12.61% with Escherichia coli.
Take `O=C(Cn1nc2c(Oc3ccccc3)nccn2c1=O)Nc1ccccc1C(F)(F)F`: the Inhibition with Staphylococcus aureus is listed as 2.85%; in the assay on Escherichia coli it was -0.6%.
Consider `O=C(Cn1nc2ccc(Sc3cccc(F)c3)nn2c1=O)Nc1cccc(Cl)c1`, for which the Inhibition in the assay on Staphylococcus aureus was -0.09%; in the assay on Escherichia coli, -4.86%.
As for `O=c1n(Cc2cccc(Br)c2)nc2ccc(-c3ccccc3)nn12`, the Inhibition is 4.53% in the assay with Staphylococcus aureus and -3.48% in the assay with Escherichia coli.
As to `Cc1ccc(-c2nc(CSc3nc4ccccc4n4c(C(C)C)nnc34)c(C)o2)cc1`, the Inhibition with Staphylococcus aureus is -8.56%; in the assay with Escherichia coli, -6.52%.
For `Cc1ccc(-n2ccn3c(SCC(=O)c4c[nH]c5ccccc45)nnc3c2=O)cc1C`, the Inhibition in the assay with Staphylococcus aureus was 8.58%; in the assay on Escherichia coli, 3.16%.
The corresponding values for `O=C(Cn1nc2c3cc(-c4ccc(F)cc4)nn3ccn2c1=O)N1CCCc2ccccc21` are -1.84% and -5.07%.
The corresponding values for `CCOc1ccc(NC(=O)Cn2c(=O)c3nnc(C(C)C)n3c3ccccc32)cc1` are 13.61% and 5.76%.
As to `CC(C)c1nnc2c(=O)n(CC(=O)Nc3ccc(Br)cc3)c3ccccc3n12`, the Inhibition with Staphylococcus aureus is on record as 9.7%; in the assay with Escherichia coli, 7.11%.
For `O=C(NCc1ccccc1)c1ccc2nn(CC(=O)N3CCN(c4ccccc4F)CC3)c(=O)n2c1`, the Inhibition is 3.54% in the assay on Staphylococcus aureus and -3.36% in the assay on Escherichia coli.
Consider `COc1ccc(-c2cc3c4nnc(SCC(=O)Nc5ccc(C#N)cc5)n4ccn3n2)cc1`, for which the Inhibition is reported as -3.8% with Staphylococcus aureus and -6.47% with Escherichia coli.
On to `CC(=O)c1cccc(NC(=O)Cn2c(=O)c3nnc(C(C)C)n3c3ccccc32)c1`, for which the Inhibition is 9.36% in the assay on Staphylococcus aureus and 0.14% in the assay with Escherichia coli.
For `O=C(Cn1nc2c3cc(-c4ccc(Cl)cc4)nn3ccn2c1=O)NCc1ccccc1`, the Inhibition was determined as 12.1% in the assay on Staphylococcus aureus and 4.95% in the assay on Escherichia coli.
For `COc1ccc(-c2cc3c4nn(CC(=O)Nc5ccc(C)c(C)c5)c(=O)n4ccn3n2)cc1` the same measures were 9.35% and 6.79%.
Turning to `CCOc1ccc(-n2ccn3c(SCC(=O)c4ccc(C)cc4C)nnc3c2=O)cc1`, the results for the Inhibition in the assay on Staphylococcus aureus and with Escherichia coli were 6.78% and -6.14%, respectively.
For the compound `COc1ccc(NC(=O)Cn2nc3ccc(-c4ccccc4)nn3c2=O)cc1Cl`, the Inhibition in the assay with Staphylococcus aureus was -3.72%; with Escherichia coli, -7.68%.
On to `O=C(Cn1nc2ccc(SCc3ccc(Cl)cc3)nn2c1=O)NCc1ccc2c(c1)OCO2`, for which the Inhibition in the assay on Staphylococcus aureus is -2.67%; in the assay with Escherichia coli it was -11.22%.
Turning to `Cc1ccc(NC(=O)Cn2nc3ccc(SC4CCCCC4)nn3c2=O)c(Cl)c1`, the values for the Inhibition in the assay with Staphylococcus aureus and in the assay on Escherichia coli were -1.24% and -5.46%, respectively.
In the case of `O=c1n(Cc2cccc(C(F)(F)F)c2)nc2ccc(S(=O)(=O)N3CCCC3)cn12`, the Inhibition was 14.07% with Staphylococcus aureus and -1.1% in the assay with Escherichia coli.
`Cc1ccc(NC(=O)CSc2nnc3c4cc(-c5ccccc5)nn4ccn23)c(C)c1`: the Inhibition with Staphylococcus aureus was -9.27%; in the assay with Escherichia coli it was -11.37%.
As to `O=C(CCc1nnc2c3cc(-c4ccc(F)cc4)nn3ccn12)NCc1ccccc1Cl`, the results for the Inhibition in the assay on Staphylococcus aureus and with Escherichia coli were -0.61% and -10.24%, respectively.
Turning to `CCCCn1c(=O)c2sccc2n2c(=O)n(CC(=O)c3cccc(OC)c3)nc12`, the Inhibition came to 9.41% in the assay with Staphylococcus aureus and 0.65% in the assay with Escherichia coli.
For `COc1ccc(NC(=O)Cn2nc3cc(C)nc(Nc4ccc(F)cc4)n3c2=O)cc1F`, the Inhibition in the assay with Staphylococcus aureus is reported as 9.09%; in the assay with Escherichia coli, -0.97%.
As for `COc1ccccc1Cn1c(=O)c2sccc2n2c(=O)n(CC(=O)c3ccc(C)cc3C)nc12`, the Inhibition was -4.72% in the assay on Staphylococcus aureus and -4.83% with Escherichia coli.
Turning to `O=C(Cn1nc2c3cc(-c4ccc(Cl)cc4)nn3ccn2c1=O)N1CCN(c2ccccc2)CC1`, the Inhibition in the assay on Staphylococcus aureus is on record as 8.68%; with Escherichia coli, -1.74%.
In the case of `Cc1nnc2c(=O)n(CC(=O)Nc3cccc(Cl)c3)c3ccccc3n12`, the Inhibition in the assay on Staphylococcus aureus was 13.08%; in the assay on Escherichia coli, 5.41%.
As to `COc1ccc(NC(=O)CSc2nc3ccccc3n3cnnc23)cc1OC`, the Inhibition amounted to 12.3% with Staphylococcus aureus and 2.46% with Escherichia coli.
Consider `CCC(Sc1nnc2c(=O)n(-c3ccccc3)ccn12)C(=O)Nc1ccc(OC)cc1OC` (configuration not stated), for which the Inhibition in the assay on Staphylococcus aureus was 10.76%; in the assay on Escherichia coli it was 0.69%.
With `COc1ccc(-c2cc3c4nn(CC(=O)Nc5cccc(OC)c5)c(=O)n4ccn3n2)cc1`, the Inhibition in the assay on Staphylococcus aureus is -3.02%; in the assay on Escherichia coli, -0.95%.
With `CSc1ccc(CNC(=O)Cn2nc3c(Oc4ccccc4)nccn3c2=O)cc1`, the Inhibition amounted to 10.07% with Staphylococcus aureus and 1.2% in the assay with Escherichia coli.
`CCc1ccccc1Sc1nccn2c(=O)n(CC(=O)N3CCN(c4ccccc4F)CC3)nc12`: the Inhibition in the assay on Staphylococcus aureus is listed as -3.66%; in the assay with Escherichia coli, -8.54%.
As for `Cc1ccccc1CN(c1cccc(F)c1)S(=O)(=O)c1ccc2nncn2c1`, the results for the Inhibition with Staphylococcus aureus and with Escherichia coli were -9.31% and -3.51%, respectively.
Regarding `O=S(=O)(c1ccc2nncn2c1)N(Cc1cc(F)cc(F)c1)c1ccc2c(c1)OCO2`, the results for the Inhibition in the assay with Staphylococcus aureus and in the assay with Escherichia coli were 8.77% and -5.98%, respectively.
Consider `Cc1ccc(Sc2nccn3c(=O)n(CC(=O)Nc4ccc(F)c(Cl)c4)nc23)c(C)c1`, for which the Inhibition in the assay on Staphylococcus aureus is reported as -12.28%; in the assay with Escherichia coli it was -15.97%.
As to `Cc1cccc(C)c1NC(=O)Cn1nc2c(Sc3cccc(F)c3)nccn2c1=O`, the Inhibition is 9.75% in the assay on Staphylococcus aureus and -2.6% in the assay on Escherichia coli.
On to `Cc1ccc(-c2ccc3nn(Cc4nc(-c5ccc(Cl)cc5)no4)c(=O)n3n2)cc1C`, for which the Inhibition in the assay on Staphylococcus aureus is recorded as 0%; in the assay with Escherichia coli, -6.42%.
Turning to `CC(C)c1ccc(NC(=O)Cn2nc3c(Sc4ccccc4)nccn3c2=O)cc1`, the Inhibition is on record as -14.37% with Staphylococcus aureus and -14.79% in the assay on Escherichia coli.
Regarding `CCOC(=O)c1ccc(NC(=O)Cn2nc3c4cc(-c5ccc(C)cc5)nn4ccn3c2=O)cc1`, the Inhibition with Staphylococcus aureus is reported as -5.61%; with Escherichia coli, -8.93%.
As for `O=C(Cn1nc2c(Sc3cccc(F)c3)nccn2c1=O)Nc1ccc(Br)cc1`, the results for the Inhibition in the assay on Staphylococcus aureus and in the assay with Escherichia coli were 3% and -5.66%, respectively.
Turning to `CCOc1ccc(N(Cc2cccc(F)c2)S(=O)(=O)c2ccc3nncn3c2)cc1`, the Inhibition in the assay on Staphylococcus aureus was 8.4%; with Escherichia coli, -7.52%.
The corresponding values for `COc1cc(NC(=O)Cn2nc3ccc(SC4CCCCC4)nn3c2=O)cc(OC)c1` are -2.94% and -6.19%.
For `COc1cccc(Oc2nccn3c(=O)n(CC(=O)NCc4ccc(SC)cc4)nc23)c1` the same measures were 10.98% and 2.64%.
For `Cc1ccc(-c2cc3c4nnc(SCC(=O)Nc5ccc(C#N)cc5)n4ccn3n2)cc1` the same measures were -4.94% and -8.26%.
Take `COc1ccc(C(=O)CSc2nnc3c(=O)n(-c4cccc(OC)c4)ccn23)cc1`: the Inhibition with Staphylococcus aureus is recorded as 14.49%; with Escherichia coli it was -2.33%.
The corresponding values for `COc1cccc(-c2nc(CSc3nc4ccccc4n4c(C(C)C)nnc34)c(C)o2)c1OC` are 5.27% and -1.56%.
As for `O=C(Cn1nc2c(Oc3ccccc3)nccn2c1=O)Nc1cc(F)ccc1F`, the Inhibition was -5.96% in the assay with Staphylococcus aureus and -11.57% with Escherichia coli.
The corresponding values for `CCOc1ccc(NC(=O)Cn2nc3ccc(-c4ccccc4)nn3c2=O)cc1` are 5.36% and -5.9%.
Regarding `COc1ccc(-c2cc3c4nn(CC(=O)Nc5ccc(C)cc5)c(=O)n4ccn3n2)cc1`, the Inhibition in the assay with Staphylococcus aureus is reported as -0.62%; with Escherichia coli it was 1.25%.
As for `Cc1ccc(-c2cc3c4nn(CC(=O)Nc5ccccc5C)c(=O)n4ccn3n2)cc1C`, the Inhibition in the assay on Staphylococcus aureus worked out at 5.58%; in the assay on Escherichia coli, 2.13%.
For `Cc1ccc(-c2ccc3nn(CC(=O)Nc4ccc(Br)cc4F)c(=O)n3n2)cc1`, the values for the Inhibition in the assay with Staphylococcus aureus and in the assay with Escherichia coli were 3.77% and -3%, respectively.
The corresponding values for `CCc1cccc(C)c1NC(=O)CSc1nnc2ccc(C(=O)Nc3cccc(F)c3)cn12` are 1.86% and 2%.
For `Cc1c(Cl)cccc1NC(=O)Cn1nc2c(SCc3ccccc3)nccn2c1=O` the same measures were 2.18% and -6.95%.
As for `COc1cccc(CNC(=O)CSc2nnc3c(=O)n(-c4ccc(C)c(C)c4)ccn23)c1OC`, the Inhibition was 3.35% in the assay on Staphylococcus aureus and -0.9% in the assay on Escherichia coli.
Consider `COc1ccc(NC(=O)CSc2nnc3c(=O)n(-c4ccccc4)ccn23)cc1OC`, for which the Inhibition with Staphylococcus aureus is given as 9.52%; in the assay on Escherichia coli it was -7.32%.
For `Cc1ccc(C)c(Cn2nc3n(CC(C)C)c(=O)c4sccc4n3c2=O)c1` the same measures were 12.61% and 1.72%.
For the compound `COc1ccc(NC(=O)Cn2nc3c4cc(-c5ccc(F)cc5)nn4ccn3c2=O)c(OC)c1`, the Inhibition in the assay with Staphylococcus aureus is 8.82%; with Escherichia coli, -0.75%.
For `Cc1ccc(NC(=O)Cn2nc3c(SCc4ccc(Cl)cc4)nccn3c2=O)cc1F` the same measures were 5.52% and 0.08%.
The corresponding values for `COc1ccc(NC(=O)Cn2nc3c4cc(-c5ccc(OC)cc5)nn4ccn3c2=O)cc1` are 8.44% and 2.94%.
The corresponding values for `COc1ccc(-n2ccn3c(-c4ccc([N+](=O)[O-])cc4)nnc3c2=O)cc1Cl` are 17.28% and 1.52%.
As to `Cc1ccc(Cl)cc1NC(=O)CSc1nnc2n(CC3CCCO3)c(=O)c3sccc3n12` (configuration not stated), the Inhibition with Staphylococcus aureus is given as 8.22%; with Escherichia coli, -0.5%.
As to `Cc1cc2nn(CC(=O)Nc3cc(F)ccc3C)c(=O)n2c(Nc2ccc(F)c(C)c2)n1`, the Inhibition is recorded as 9.03% in the assay on Staphylococcus aureus and -0.59% in the assay with Escherichia coli.
In the case of `CCOC(=O)c1ccc(NC(=O)Cn2nc3c(SCc4ccc(Cl)cc4)nccn3c2=O)cc1`, the Inhibition in the assay with Staphylococcus aureus was -2.95%; in the assay on Escherichia coli, -14.83%.
